PubChem BioAssay (NCI)
Compounds without any hit were thinned out: in the full panel of roughly 79,000, 15% have a hit. Rule as the data show it: active = growth inhibition above about 70%; inactive = the rest.

What was measured:
[1] = NCI Yeast Anticancer Drug Screen. Data for the rad50 strain (AID 155);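 also: 0% = growth of vehicle-only cultures of the same strain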; conditions: S. cerevisiae rad50 strain growth inhibition; at 50.0 µM; hits give high values
Summary of the method: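 Genetically altered yeast (DNA repair pathway); compound treatment; growth inhibition vs vehicle ctrl.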

[2] = NCI Yeast Anticancer Drug Screen. Data for the mec2-1 strain (AID 157); conditions: S. cerevisiae mec2-1 strain, at 50.0 µM, hits give high values
Summary of the method: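 mec2-1 yeast strain, carrying an alteration in DNA damage repair or cell cycle control, was exposed to compounds; growth inhibition was measured relative to vehicle-treated controls.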

[3] = NCI Yeast Anticancer Drug Screen. Data for the sgs1 mgt1 strain (AID 161);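 also: 0% = growth of cultures given vehicle only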; conditions: S. cerevisiae sgs1 mgt1 strain, at 50.0 µM, hits give high values
Summary of the method: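 This yeast growth screen uses a strain with defined DNA-repair lesions; compound-treated growth is compared with vehicle-treated growth.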

[4] = NCI Yeast Anticancer Drug Screen. Data for the cln2 rad14 strain (AID 165);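 also: 0% = growth equal to vehicle treated cultures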; conditions: S. cerevisiae cln2 rad14 strain, at 50.0 µM, hits give high values
Summary of the method: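 Yeast carrying cln2 and rad14 alterations (cell cycle control and DNA damage repair) were exposed to compounds. Growth inhibition was measured against vehicle-treated controls.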

[5] = NCI Yeast Anticancer Drug Screen. Data for the bub3 strain (AID 167); conditions: S. cerevisiae bub3 mutant strain, at 50.0 µM, hits give high values
Summary of the method: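 Yeast carrying a defined mutation is treated with each compound, and growth is compared with that of vehicle-exposed cells to give inhibition.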

[6] = NCI Yeast Anticancer Drug Screen. Data for the mlh1 rad18 strain (AID 175); conditions: S. cerevisiae mlh1 rad18 strain growth inhibition; at 50.0 µM; hits give high values
Summary of the method: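 Growth inhibition of the yeast strain was measured after compound exposure and expressed relative to vehicle-treated controls. The strain carries defined defects in DNA damage repair.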

Measured: growth inhibition

CC(C)(N)COS(=O)(=O)O
inactive: [1] -14.6% | [2] -14.1% | [3] -7.95% | [4] -6.9% | [5] 9.25% | [6] -14.1%

CCn1c(=O)n(C)c2c(=O)n(C)c(=O)n(C)c21
inactive: [1] 21.6% | [2] -3.8% | [3] -13.3% | [4] 1% | [5] 1.4% | [6] 2.2%

CC(=O)c1ccc(C(C)(C)C)cc1
inactive: [1] -2.35% | [2] -5.2% | [3] -12.9% | [4] 12.1% | [5] 2.5% | [6] 15%

CCNCCCCNCCCCNCCCCNCCCCNCC
inactive: [1] -16.6% | [2] 4.25% | [3] -6.1% | [4] 11.2% | [5] 3.95% | [6] 6.7%

COC(=O)C(O)c1ccccc1 (stereo not given)
inactive: [1] 21.4% | [2] 11.3% | [3] 5.55% | [4] 23.7% | [5] 11.1% | [6] 20%

CCOC(=O)CCCS(C)(=O)=O
inactive: [1] -26.5% | [2] -19.6% | [3] -32% | [4] -17.9% | [5] -1.95% | [6] 7.3%

CC(C)(O)C#CC#CC(C)(C)O
inactive: [1] 30.9% | [2] 4.2% | [3] 5.4% | [4] 3.8% | [5] -41% | [6] -0.55%

O=C(CN1CCNCC1)N1CCOCC1
inactive: [1] -25.6% | [2] -25.1% | [3] -17.8% | [4] -23.9% | [5] -16.7% | [6] -13.8%

O=C(O)c1ccc(S(=O)(=O)O)cc1
inactive: [1] 8.55% | [2] 11.8% | [3] 0.45% | [4] -12.4% | [5] 18.5% | [6] 12.5%

O=C(O)/C=C/C(=O)NCc1ccccc1
inactive: [1] 34.6% | [2] 42.6% | [3] 48% | [4] 1.4% | [5] 44.4% | [6] 26.7%

CCC(O)CC(CC)CO (stereo not given)
inactive: [1] -4.1% | [2] -2.7% | [3] 4.4% | [4] -32.7% | [5] -12.2% | [6] -10.1%

O=S(=O)(O)C(Nc1ccccc1)c1ccccc1 (stereo not given)
inactive: [1] -4.35% | [2] -27.7% | [3] 9.5% | [4] -0.25% | [5] 16% | [6] -11.6%

CN(c1ccccc1)c1ncnc2c1ncn2C
inactive: [1] 2.65% | [2] -0.65% | [3] 1.75% | [4] -4.7% | [5] 29.9% | [6] 4.1%

CCOC(=O)c1ccc(Nc2sc(C(=O)c3cccc([N+](=O)[O-])c3)c(N)c2C#N)cc1
inactive: [1] -9.95% | [2] -9.95% | [3] -0.95% | [4] 5.75% | [5] 2.8% | [6] 0.55%

Cc1ccc(O)c(C(=O)c2ccccc2)c1
inactive: [1] 4.3% | [2] -16.7% | [3] 12.5% | [4] -8.8% | [5] -3.65% | [6] 14.7%

O=C(Nc1ccccc1)OCCc1ccccc1
inactive: [1] 45.3% | [2] 37.8% | [3] 27.4% | [4] 42.9% | [5] 37.6% | [6] 34.2%

COC(=O)/C=C/C(=O)NC(N)=O
inactive: [1] -19.6% | [2] -41.2% | [3] -22.1% | [4] 9.95% | [5] -17.2% | [6] -8.05%

CC1(C(=O)O)NC(C(=O)O)Cc2c1[nH]c1ccccc21 (stereo not given)
inactive: [1] 26.5% | [2] -13.2% | [3] 3.15% | [4] 3.65% | [5] 32.4% | [6] 13.3%

CC1CC(O)CC(C)(C)C1 (stereo not given)
inactive: [1] 5.55% | [2] -10.1% | [3] 1.35% | [4] -25.4% | [5] 2.2% | [6] -4.25%

COc1cc2c3cc1Oc1c(OC)c(OC)cc4c1C(Cc1ccc(O)c(c1)Oc1ccc(cc1)CC3N(C)CC2)N(C)CC4 (stereo not given)
inactive: [1] 1.05% | [2] 0.55% | [3] 0.65% | [4] 6.9% | [5] 8.1% | [6] -89.8%

Cc1cc(=O)n(-c2ccc(F)cc2)[nH]1
inactive: [1] -5.15% | [2] -14.1% | [3] 22.1% | [4] 2.8% | [5] 50.6% | [6] 12.1%

CCCCCCCCO
inactive: [1] 12.1% | [2] 17.2% | [3] 2.25% | [4] 5.5% | [5] -20.4% | [6] -13.2%

CCCCCC(C)(CC(=O)O)CC(=O)O
inactive: [1] -18.6% | [2] -15.3% | [3] -21.4% | [4] -27.8% | [5] 0.7% | [6] -15.4%

S=C(Nc1ccccc1)N1CCCCC1
inactive: [1] -2.8% | [2] 1.25% | [3] -10.2% | [4] -39.3% | [5] 2.4% | [6] -8.4%

O=[N+]([O-])c1cccc2nsnc12
inactive: [1] 63.5% | [2] 30.6% | [3] 53.8% | [4] 16.6% | [5] -8.15% | [6] 43.6%

O=C(c1ccccc1)C1CCC1
inactive: [1] 22.6% | [2] -5.25% | [3] 10.2% | [4] -17.5% | [5] 7.95% | [6] 6.75%

CS(=O)CC1=NC(=N)N=C1CS(C)=O (stereo not given)
inactive: [1] -9.75% | [2] -11.2% | [3] 12.1% | [4] -22.1% | [5] 2.85% | [6] 5.75%

CC12CC3CC1C(C(=O)O2)C3C(=O)O (stereo not given)
inactive: [1] -20.6% | [2] -27.5% | [3] -25.8% | [4] 5.85% | [5] -7.2% | [6] -8.8%

COc1cc2c(cc1OC)[C@H](C(=O)O)[C@@H](c1ccc(OC(C)C)c(OC)c1)N(C)C2=O
inactive: [1] 6.05% | [2] -10% | [3] 7.2% | [4] -15.2% | [5] 15.4% | [6] -9.05%

CC1CCC2C(C)(C)C3CC12CC1OC13C (stereo not given)
inactive: [1] -17.4% | [2] -30.4% | [3] 0.7% | [4] 4.95% | [5] 0.65% | [6] -14.5%

N#CC1(Nc2ccc3c4c(cccc24)CC3)CCCCC1
inactive: [1] 0.8% | [2] 7.2% | [3] 15.1% | [4] 16% | [5] 26.2% | [6] 12.5%

CC(C)OC(C(=O)O)c1ccccc1 (stereo not given)
inactive: [1] -18.2% | [2] 2.2% | [3] -3.65% | [4] 11.8% | [5] 1.05% | [6] 0%

O=C(/C=C\c1ccc(O)cc1)c1ccccc1
inactive: [1] 15.9% | [2] -14.3% | [3] 45.9% | [4] 8.6% | [5] 29.6% | [6] 14.1%

C/C(=N/NC(N)=O)c1ccco1
inactive: [1] 1.1% | [2] -1.05% | [3] -3.55% | [4] -2% | [5] 1.95% | [6] -3.55%

Oc1ccc2c(c1)OCC1(O)Cc3cc(O)c(O)cc3C21 (stereo not given)
inactive: [1] 3.9% | [2] -2.4% | [3] 10.3% | [4] 3.6% | [5] 9.75% | [6] -3.8%
